From PubChem BioAssay (NCATS) come the findings set out here.

Where “and” joins values, the source holds several entries; their conditions need not be identical. Equal values may be shown once. Inconclusive results are not listed. Calls of active or inactive are those of the source. Unless noted, calls come from the whole dose curve; as a rule, active = well fitted curve in the direction sought with a large enough effect; inconclusive = small, poorly fitted or top-dose-only effect, or another doubt; inactive = no such curve, though single readings can be large; an effect the other way counts as inactive or inconclusive.

Assay [1] can be described thus: qHTS to identify inhibitors of the type 1 interferon - major histocompatibility complex class I in skeletal muscle: primary screen against the NCATS Mechanism Interrogation Plate v5.0 (MIPE) Libary (AID 1347411).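 For activity change, negative = inhibition: plate controls were vehicle for no effect and reference inhibitor for full effect.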 Note: nearly all actives have a fitted effect of over 65% in size. Note: potency is the fitted concentration of half-maximal effect. Summed up:
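Seed engineered human myoblasts (HLA-B HiBit) in medium without dexamethasone containing 4 ng/ml IFN-beta; after 1 hr add compound titrations (top 46 uM final). Incubate 24 hrs at 37 C, lyse 10 min with HiBiT reagent, read luminescence.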

Assay [2] is described as follows: Primary qHTS for inhibitors of nuclear receptor binding SET domain protein 2 (NSD2) in an isogenic RCH-ACV NSD2 p.E1099K mutant (9B) (AID 1645876; note: nearly all actives have a fitted effect of over 70% in size; note: potency is the fitted concentration of half-maximal effect). (In qHTS, concentration-response curves come from the screen itself.)
A short description of assay [3]: Primary qHTS for inhibitors of nuclear receptor binding SET domain protein 2 (NSD2) in an RCH-ACV wild type WT cells (2C) (AID 1645877). Note: nearly all actives have a fitted effect of over 70% in size. Note: potency is the fitted concentration of half-maximal effect.
In assay [4] the target is Glutathione peroxidase 1 (Homo sapiens) (UniProt P07203). The assay can be described thus: Primary qHTS Assay for Inhibitors of Recombinant Selenoprotein Glutathione Peroxidase 1 (GPX1) (AID 1845191). Note: nearly all actives have a fitted effect of over 65% in size. A digest of the protocol: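 GR-coupled readout: NADPH consumption tracked by fluorescence, ex 340/em 450 nm, at t=0 and after 15 min at RT. Final mix 10 nM GPX1, 1 mM GSH, 0.5 mM CHP, 0.5 mM NADPH, 100 nM GR, 0.01% BSA, following 30 min enzyme–compound preincubation.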

The target in assay [5] is Phospholipid hydroperoxide glutathione peroxidase GPX4 (Homo sapiens) (UniProt P36969). The assay can be described thus: Primary qHTS Assay for Inhibitors of Recombinant Selenoprotein Glutathione Peroxidase 4 (GPX4) (AID 1845192). For activity change, negative = inhibition: % is set by controls: 0 for no effect and ±100 for the full control effect. Note: nearly all actives have a fitted effect of over 65% in size. Note: potency is the fitted concentration of half-maximal effect. Particulars: outcome: dose series up to 50 µM unless noted. Summed up:
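Steps: GPX4 plus compound, 30 min RT; add GR/GSH/NADPH master mix; start with cumene hydroperoxide; read 340/450 nm fluorescence at 0 and 15 min. Finals were 200 nM GPX4, 1 mM GSH, 0.5 mM CHP, 0.5 mM NADPH, 100 nM GR.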

Assay [6] in a line: qHTS assay to identify inhibitors of the type 1 interferon - major histocompatibility complex class I in skeletal muscle: Counter screen cell viability and HiBit confirmation (AID 1347412). For activity change, negative = inhibition: % is set by controls: 0 for no effect and ±100 for the full control effect. For all read-outs here: nearly all actives have a fitted effect of over 60% in size. Note: potency is the fitted concentration of half-maximal effect. The conditions noted are these: iHSKM muscle cells + IFN-b, HiBiT or CellTiter-Glo, 24 h; for activity change, negative = inhibition: at 45.9 µM (top of the series). A digest of the protocol:
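Human myoblast knock-in line, 4.0 ng/ml IFN-beta stimulation, 24 h compound treatment. Endpoints: HiBiT lytic luminescence (HLA-B level) and CellTiter Glo (ATP). Dosing 12 concentrations, 3-fold steps, 46 uM highest final.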

In assay [7] the target is Calcium and integrin-binding protein 1 (Homo sapiens) (UniProt Q99828). The assay can be described thus: Primary qHTS for Identification of Calcium Integrin Binding Protein 1 (CIB1) Competitor (AID 1508620). Note: top concentration of the series differs between compounds; % is set by controls: 0 for no effect and ±100 for the full control effect. A digest of the protocol: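 Fluorescence polarization competition: GST-tagged CIB1 (1 uM final) preincubated with compound 15 min at room temperature, then FITC-labelled alphaIIb peptide (100 nM final) added. After 15 min at room temperature, polarization read at Ex 480/Em 540.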

The nature of assay [8]: qHTS Assay for Lipid Storage Modulators (AID 1519; calls by dose curve; for activity change, negative = inhibition: % is set by controls: 0 for no effect and ±100 for the full control effect). The conditions noted are these: Drosophila S3 cells, BODIPY lipid droplet/cell ratio, laser cytometry, cells loaded with oleic acid. A digest of the protocol: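 Cells seeded at 5,000 per well were treated with compounds over a concentration series and loaded with oleic acid (400 uM, as added). Lipid droplet fluorescence (488 nm excitation, 500-530 nm channel) was read by laser-scanning cytometry and normalized to 20 uM Triacsin C.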

Calcium and integrin-binding protein 1 (Homo sapiens), sequence (Q99828 whole entry, looked up): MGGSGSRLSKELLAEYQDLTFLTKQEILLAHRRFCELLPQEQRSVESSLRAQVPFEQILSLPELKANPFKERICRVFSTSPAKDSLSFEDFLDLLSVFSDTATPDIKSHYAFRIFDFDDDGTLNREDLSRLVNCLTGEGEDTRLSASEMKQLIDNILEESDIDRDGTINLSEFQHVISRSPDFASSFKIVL
Phospholipid hydroperoxide glutathione peroxidase GPX4 (Homo sapiens), sequence (P36969 whole entry, looked up): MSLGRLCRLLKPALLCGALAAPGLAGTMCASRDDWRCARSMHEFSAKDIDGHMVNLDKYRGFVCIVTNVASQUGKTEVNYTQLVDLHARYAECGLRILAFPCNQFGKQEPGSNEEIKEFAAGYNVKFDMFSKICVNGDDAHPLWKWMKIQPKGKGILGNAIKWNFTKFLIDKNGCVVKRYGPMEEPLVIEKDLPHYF
Glutathione peroxidase 1 (Homo sapiens), sequence (P07203 whole entry, looked up): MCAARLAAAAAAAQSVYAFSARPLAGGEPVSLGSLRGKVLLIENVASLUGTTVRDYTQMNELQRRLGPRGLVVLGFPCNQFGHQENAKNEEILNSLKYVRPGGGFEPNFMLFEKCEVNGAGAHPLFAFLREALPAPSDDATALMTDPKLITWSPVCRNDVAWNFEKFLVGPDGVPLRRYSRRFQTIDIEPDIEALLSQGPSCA

With `O=C(/C=C/c1cccnc1)NCCCCC1CCN(C(=O)c2ccccc2)CC1`, the Potency result in assay [1], in assay [4] and in assay [5] was “inactive” in each case. Moreover, the figures for the Potency in assay [2] and in assay [3] were 1.9 nM (active) and 4.7 nM (active), respectively.
Regarding `Cc1ccc(NC(=O)NCc2ccc3c(c2)CN(C2CCC(=O)NC2=O)C3=O)cc1Cl` (configuration not stated), the Potency in assay [1] is 14.7 nM (active); in assay [2] it was 1.5 nM (active); in assay [6] (HiBiT), 7.9 nM (active). In addition, the Potency entry in assay [4] and in assay [5] was “inactive” each time. The activity change, negative = inhibition in assay [6] (Viability) was -11.6% (inactive).
For the molecule `Cc1cc(C)c(CNC(=O)c2cc(-c3ccc(N4CCN(C)CC4)nc3)cc3c2c(C)cn3C(C)C)c(=O)[nH]1`, the Potency result in assay [1] was “inactive”. For the same molecule, the Potency in assay [2] is 16.6 µM (active) and 18.6 µM (active); in assay [3], 20900 nM (active); in assay [5], 12800 nM (active). The activity change, negative = inhibition in assay [6] (HiBiT) is 0.953% (inactive); in assay [6] (Viability), -10.1% (inactive).
On to `COc1cccc2c1C(=O)c1c(O)c3c(c(O)c1C2=O)C[C@@](O)(/C(CO)=N/NC(=O)CCCCCN1C(=O)C=CC1=O)C[C@@H]3O[C@H]1C[C@H](N)[C@H](O)[C@H](C)O1`, for which the results for the Potency in assay [1], in assay [2] and in assay [6] (HiBiT) were 3300 nM (active), 209 nM (active) and 2790 nM (active), respectively. For the same molecule, the Potency result in assay [4] and in assay [5] was “inactive” in each case. Further, in assay [6] (Viability), the activity change, negative = inhibition was -0.403% (inactive).
With `C=CCNC1=C2CC(C)CC(OC)C(O)C(C)/C=C(\C)C(OC(N)=O)C(OC)/C=C/C=C(\C)C(=O)NC(=CC1=O)C2=O` (configuration not stated), the results for the Potency in assay [1], in assay [2] and in assay [6] (HiBiT) were 58.7 nM (active), 1320 nM (active) and 49.7 nM (active), respectively. In assay [4], the Potency result was “inactive”.
Regarding `CN(Cc1ccccc1)C(=O)c1ccc(S(=O)(=O)Nc2ccccc2)cc1`, the Potency result in assay [1], in assay [7], in assay [4] and in assay [5] was “inactive” in each case.
Turning to `Cn1cc(/C=C2\C(=O)Nc3cccnc32)c2ccccc21`, the Potency in assay [1] was 29400 nM (active); in assay [2], 5250 nM (active); in assay [3] it was 8330 nM (active). Further, the Potency entry in assay [4] and in assay [5] was “inactive” each time.
Consider `Cc1c(CN2CCN(C(=O)[C@H](C)O)CC2)sc2c(N3CCOCC3)nc(-c3cnc(N)nc3)nc12`, for which the Potency in assay [1] was 262 nM (active); in assay [2] it was 41.7 nM (active); in assay [3] it was 74.2 nM (active). Besides, the Potency result in assay [4] and in assay [5] was “inactive” in each case.
`CNc1nc(-c2ccc3c(N)n[nH]c3c2)cc(N2C[C@@H](C(=O)NC3CCCCC3)CC[C@H]2C)n1`: the Potency in assay [1] is 13100 nM (active); in assay [2], 525 nM (active); in assay [3], 833 nM (active); in assay [6] (HiBiT), 31300 nM (active). In addition, the Potency result in assay [4] and in assay [5] was “inactive” throughout.
In the case of `NS(=O)(=O)c1ccc(Cc2c(-c3cccc(-c4ccccc4)c3)nn(-c3nc(C(=O)O)cs3)c2CC2CC2)cc1`, the Potency result in assay [1] and in assay [4] was “inactive” in each case. For the same molecule, in assay [5], the Potency is 6400 nM (active).
On to `Cc1ccc(-n2c(C)cc(-c3nnc4n3CCCCC4)c2C)cc1`, for which the Potency entry in assay [1], in assay [7], in assay [4] and in assay [5] was “inactive” each time. For the same molecule, the Potency in assay [2] and in assay [3] was 18600 nM (active) throughout.
As for `COc1ccc(-n2cnc3cc(C(=O)N4CCCCC4)ccc32)cc1`, the Potency result in assay [1], in assay [7], in assay [2], in assay [3] and in assay [5] was “inactive” throughout.
For the molecule `COC1=C2C[C@H](C)C[C@H](OC)[C@H](O)[C@@H](C)/C=C(/C)[C@H](OC(N)=O)[C@@H](OC)/C=C\C=C(\C)C(=O)NC(=CC1=O)C2=O`, the Potency in assay [1] is 2940 nM (active); in assay [6] (HiBiT), 27.9 nM (active). Besides, the Potency entry in assay [2], in assay [3], in assay [4] and in assay [5] was “inactive” throughout.
As to `CC1(C)OC2=C(C(=O)c3ccccc3C2=O)[C@H](NCc2ccccc2)[C@@H]1O`, the Potency in assay [1] is 9300 nM (active); in assay [2], 7420 nM (active); in assay [6] (HiBiT), 9910 nM (active); in assay [6] (Viability), 14000 nM (active). The Potency entry in assay [4] and in assay [5] was “inactive” each time.
As to `Cc1c[nH]c2nc(Nc3ccc(N4CCN(C)CC4)c(F)c3)nc(-c3cccc(CC#N)c3)c12`, the Potency in assay [1] was 2340 nM (active); in assay [2] it was 525 nM (active); in assay [3], 332 nM (active); in assay [6] (HiBiT), 1760 nM (active). Further, the Potency entry in assay [4] and in assay [5] was “inactive” each time.
`C[C@H]1CC2[C@@H]3CCC4=CC(=O)C=C[C@]4(C)[C@@]3(F)[C@@H](O)C[C@]2(C)[C@@]1(O)C(=O)CO` (some centres not stated): the activity change, negative = inhibition in assay [8] (at 57.5 µM (top of the series)) is -0.272% (inactive). For the same molecule, the max response is -0.0442% in assay [8] (measured here: cell count channel max response) and 0.965% in assay [8] (measured here: lipid channel max response). The Potency entry in assay [1], in assay [2], in assay [4] and in assay [5] was “inactive” throughout. For the same molecule, in assay [3], the Potency is 105 nM (active).
On to `C[C@H](CCC(=O)O)[C@H]1CC[C@H]2[C@@H]3[C@@H](O)C[C@@H]4C[C@H](O)CC[C@]4(C)[C@H]3CC[C@]12C`, for which the Potency entry in assay [1], in assay [2], in assay [3], in assay [4] and in assay [5] was “inactive” each time.
